# ± gives the standard deviation.
# Tested on: MILI (PIWIL2) piRISC loaded with piRNA #1 (26 nt)
# Test: pre-steady-state target cleavage rate (min^-1); guide: piRNA #1 5'p-UGAGGUAGUAGGUUGUAUAGUAUCCA; MIWI and MILI are mouse PIWI proteins and EfPiwi is from a freshwater sponge; tags in brackets are library labels; higher = faster piRNA-guided slicing of the target
# Details: auxiliary factor: 500 nM mouse GTSF1
# In short: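 Cleave-'n-Seq used a transcribed, DNA-blocked target RNA library at 0.1 nM and active affinity-purified piRISC with one synthetic guide at 1 nM, with or without 500 nM GTSF1 partner protein, in HEPES–potassium acetate buffer at 33 °C for 0–8 or 0–960 min. Uncleaved targets were sequenced and normalised to depth and to weakly complementary targets, and three trials were pooled with k3 capped at 0.0001 min^-1. The pre-steady-state cleavage rate was estimated by a burst-and-steady-state fit.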
row,Sequence,pre-steady-state target cleavage rate
1,GGAGACCUAUGAUUACAAGCUACUACGUCA,0.00819 ± 0.0037
2,GGAGACCUAUGAUAUGUUCCUACUCCUCA,< 0.0001
3,GGAGACCUAUGAUAUGUAUCCUACUACCUCA,0.0082 ± 0.0021
4,GGAGACCUAUGAAUACUACCUACUACCUCA,0.0049 ± 0.0017
5,GGAGAGCAUACUAUACAACCUACUACCUCA,0.188 ± 0.015
6,GGAGACCUAACUAUACAACCUACUCACCUCA,0.147 ± 0.032
7,GGAGACCUUACUAUACAACGUUCUACCUCA,0.00546 ± 0.0015
8,GGAGACCUAUGUAUACAAGCUUCUACCUCA,0.0107 ± 0.0027
9,GGAGACCUAACUAUAGUUCCUACUACCUCA,0.0706 ± 0.013
10,GGAGACCUUUCUAUACUACCUACUACCUCA,0.0739 ± 0.011
11,GGAGACCUAUCUAAACAUCCUACUACCUCA,0.116 ± 0.015
12,GGAGACCUAUCUAUACAACCUACUUCCUGA,0.0608 ± 0.018
13,GGAGUGGAUACUAUUGUACCUACUACCUCA,0.115 ± 0.0083
14,GGAGACCUAUCUAUACAACCUACUACCACA,0.136 ± 0.019
15,GGAGACCUAUGUAUUCAUCCUACUACCUCA,0.0771 ± 0.011
16,GGAGACCUAUCUAUACGACCUACUACCUCA,0.0198 ± 0.0044
17,GGAGACCUUACUAAACAAGCUACUACCUCA,0.231 ± 0.018
18,GGAGACCUAUGAUAUGUUCCUAUCUACCUCA,< 0.0001
19,GGAGACCUAUCUUUACAACCUACUACCACA,0.105 ± 0.016
20,GGAGAGGAUACAAUAGAACCUACUACCUCA,0.148 ± 0.012

row,Sequence,pre-steady-state target cleavage rate
1,GGAGAGCAUACUAUAGAACCUACUACCUCA,0.142 ± 0.012
2,GGAGACCUAUGUAUUCAAGCUACUACCUCA,0.109 ± 0.011
3,GGAGACCUAUCUAUACUACGUACUACCUCA,0.013 ± 0.0024
4,GGAGACCUAUGAAUACAACCUACUACCAUCA,0.00646 ± 0.0026
5,GGAGACCUAUCAAUACAACCUACUUCCUCA,0.0355 ± 0.0087
6,GGAGACCUAUCUAUAGAAGCUACUACCUCA,0.143 ± 0.019
7,GGAGACCUAUGAUAACAUCCUACUAGCUCA,0.00409 ± 0.0032
8,GGAGACCAUACUAUACAAGCAACUACCUCA,0.00864 ± 0.003
9,GGAGACCUAUCUAAACAACCUACUACGUCA,0.0213 ± 0.0039
10,GGAGUGGAUACUUUACAAGCUACUACCUCA,0.192 ± 0.013
11,GGAGACCAUACUAAACAUCCUACUACCUCA,0.272 ± 0.022
12,GGAGACCUAUGAUAUCAACUUACUACCUCA,0.00319 ± 0.0027
13,GGAGACCUAUGAAUACAACCUAACUACCUCA,0.00316 ± 0.0021
14,GGAGACCUAUGAUAUGUUGCUUCUACCUGA,< 0.0001
15,GGAGACCUAUGAUUACAUCCUACUACCACA,0.0105 ± 0.0035
16,GGAGAGGAUACUAUAGAACGUACUACCUCA,0.00602 ± 0.0021
17,GGAGAGGAUACUAUACAACCUACUACCUCC [g2:g25:cont:t1C],0.146 ± 0.013
18,GGAGAGGAUAGAUUACAACCUACUACCUCA,0.0529 ± 0.0086
19,GGAGACCUAUCUUUACAUCCUACUACCUCA,0.104 ± 0.013
20,GGAGAGGAUACUAUACUACGUACUACCUCA,0.0192 ± 0.0028
